This note sets out measurements from PubChem BioAssay (NCATS).

Results filed as inconclusive are left out. Values without a mark were called inactive. Activity calls are given as the source filed them. The call rests on the fitted dose curve; in most records, active means well fitted cell-killing curve with a large enough effect; inconclusive means small, poorly fitted or top-dose-only effect, or effect the other way; inactive means no such curve, though single readings can be large or run the other way.
Potency means the concentration at half of the fitted maximal effect.

This assay can be described thus: Quantitative High-Throughput drug screen in 47 multiple myeloma cell lines against the NCATS MIPE library collection: KMS28PE_JCRB cell viability assay (AID 1918983). Further: nearly all actives have a fitted effect of over 35% in size. The note with it: KMS28PE multiple myeloma viability, CellTiter-Glo ATP, 48 h; series mostly up to 45.8 µM; viability, % of DMSO control: at the top concentration. From the text:
PI: Beverly A. Mock Ph.D.
Laboratory of Cancer Biology and Genetics,
Center for Cancer Research, National Cancer Institute,
National Institute of Health, Bethesda, Maryland
Drug resistance and disease progression are common in multiple myeloma (MM) patients, underscoring the need for new therapeutic combinations. […] We hypothesized that effective combinations would reduce MYC expression and enhance p16 activity. […] These preclinical data identify potentially useful drug combinations for evaluation in drug-resistant MM and reveal potential mechanisms of combined drug sensitivity.
Described herein is the primary MIPE qHTS used to cherrypick compounds. Validated compounds were then further tested for potential synergistic activiy.
[1] Peat TJ, Gaikwad SM, Dubois W, Gyabaah-Kessie N, Zhang S, Gorjifard S, Phyo Z, Andres M, Hughitt VK, Simpson RM, Miller MA, Girvin AT, Taylor A, Williams D, D'Antonio N, Zhang Y, Rajagopalan A, Flietner E, Wilson K, Zhang X, Shinn P, Klumpp-Thomas C, McKnight C, Itkin Z, Chen L, Kazandijian D, Zhang J, Michalowski AM, Simmons JK, Keats J, Thomas CJ, Mock BA. Drug combinations identified by high-throughput screening promote cell cycle transition and upregulate Smad pathways in myeloma. Cancer Lett. 2023 Aug 1;568:216284. doi: 10.1016/j.canlet.2023.216284. Epub 2023 Jun 24. PMID: 37356470; PMCID: PMC10408729.
SEQUENCE No. (e.g., 1, 2, 3, etc.); […] (e.g., Cells, Incubation, Reagent, etc.); VALUE and DESCRIPTION.
1; Cells; 5 uL; white, solid bottom 1536-well Greiner assay plate.
2; Compounds; 23 nL; Kalypsis pin tool (Wako USA) equipped with a 1536-well pin head to transfer to the assay plates.
3; Incubation; 48 hours; 37C incubation.
4; Reagent;5uL; CellTiter Glo (Promega).
5; Detector; 425V; Luminescence; Viewlux PerkinElmer.
NOTES (numbers refer to Sequence numbers above)
1. The cell-based screening methods employed in this study were like those previously published. Briefly, the corresponding myeloma cell lines were screened in 1,536-well plates with 500 cells, 5-uL per well for inhibition of cell viability (assessed by measuring ATP levels with CellTiterGlo).
2. NCATS MIPE 4.0 library of approved and investigational drugs were added using the Kalypsis pin tool. Wells treated with DMSO only for 100% viability and media only for 0% viability were used as controls.
3. The assay plates were covered and incubated for 48 hours in a 37C, 5% CO2 incubator with controlled humidity.
4. After 48 hours, CellTilter-GloTM luminescent substrate mix (Promega) reagent was added to the assay plate and plates we incubated for 5 min at room temperature.
5. Signal was measured as median relative luminescence units on a ViewLux (PerkinElmer) multiplate reader.
[1] Heske CM, Davis MI, Baumgart JT, Wilson K, Gormally MV, Chen L, Zhang X, Ceribelli M, Duveau DY, Guha R, Ferrer M, Arnaldez FI, Ji J, Tran HL, Zhang Y, Mendoza A, Helman LJ, Thomas CJ. Matrix Screen Identifies Synergistic Combination of PARP Inhibitors and Nicotinamide Phosphoribosyltransferase (NAMPT) Inhibitors in Ewing Sarcoma. Clin Cancer Res. 2017 Dec 1;23(23):7301-7311. doi: 10.1158/1078-0432.CCR-17-1121. Epub 2017 Sep 12. PMID: 28899971; PMCID: PMC6636827.
Background: In ATP-based viability assays light output follows the ATP content of the culture.
As for `CC1(C)OC2=C(C(=O)c3ccccc3C2=O)[C@H](NCc2ccccc2)[C@H]1O`, the Potency is 6.62 µM (active). For the compound `CC1COC2(CCN(c3nc(=O)c4cc(C(F)(F)F)cc([N+](=O)[O-])c4s3)CC2)O1` (stereo not given), the “viability, % of DMSO control” value was 126%. For the compound `CC(=O)OCCN1C(=O)c2c(C)nc3ccc(S(=O)(=O)N4CCOCC4)cc3c2C1=O`, the “viability, % of DMSO control” value was 132%.

Consider `CC(C)=CCCC(C)=CCCC(C)=CCSc1ccccc1C(=O)O`, for which the Potency was 1.66 µM (active). Same read-out and setting: with `O=C(Nc1nc2cccc(-c3ccc(CN4CCS(=O)(=O)CC4)cc3)n2n1)C1CC1` the figure was 13.2 µM (active); with `COC(=O)[C@]12CCC(C)(C)C[C@@H]1[C@@H]1C(=O)C=C3[C@@]4(C)C=C(C#N)C(=O)C(C)(C)[C@@H]4CC[C@@]3(C)[C@]1(C)CC2`, 0.526 µM (active). As to `Clc1cccc(-n2nnnc2NCc2ccccc2Oc2ccccn2)c1Cl`, the “viability, % of DMSO control” value was 167%.

As to `O=C(O)CO.[NH2-].[NH2-].[Pt+2]`, the “viability, % of DMSO control” value is 187%. Consider `CC[C@@H]1C(=O)N(C)c2cnc(Nc3ccc(C(=O)NC4CCC(N5CCN(CC6CC6)CC5)CC4)cc3OC)nc2N1C(C)C` (stereo not given in full), for which the Potency was 0.209 µM (active). Take `C[C@@H](Oc1cc(-n2cnc3ccc(CN4CCN(C)CC4)cc32)sc1C(N)=O)c1ccccc1C(F)(F)F`: the Potency was 0.0935 µM (active).

Take `NC(=O)c1c(OCc2c(F)cc(Br)cc2F)nsc1NC(=O)NCCCCN1CCCC1`: the Potency is 18.7 µM (active). Turning to `CNC(=O)c1nn(C)c2c1C(C)(C)Cc1cnc(Nc3ccc(N4CCN(C)CC4)cc3)nc1-2`, the Potency is 4.18 µM (active). With `COc1cc2c(cc1-c1c(C)noc1C)ncc1[nH]c(=O)n([C@H](C)c3ccccn3)c12`, the Potency is 0.662 µM (active).

Take `CCCCN1CCC(CNC(=O)c2c3n(c4ccccc24)CCCO3)CC1`: the Potency is 23.5 µM (active).

For the compound `O=C(O)CCCc1c[nH]c2ccccc12`, the “viability, % of DMSO control” value is 112%.

For `O=C(Nc1ncc(-c2cc(C(F)F)nn2-c2c(Cl)cccc2Cl)s1)C1CC1`, the Potency was 0.935 µM (active). For the compound `COc1ccc(F)c(F)c1C(=O)c1cnc(NC2CCN(S(C)(=O)=O)CC2)nc1N`, the Potency is 2.35 µM (active). Same read-out and setting: with `COCCOc1ccc2c(c1)ncn2-c1ccc2cccc(N3CCC(N)CC3)c2n1` the figure was 13.2 µM (active); with `O=c1[nH]nc(Sc2ncc([N+](=O)[O-])s2)n1-c1ccc2c(c1)OCCO2`, 3.32 µM (active). The same measure, in the same setting: with `O=C(CCCCCCNC(=O)c1cnc(N(c2ccccc2)c2ccccc2)nc1)NO` the figure was 7.43 µM (active); with `CNC(=O)c1c(F)cccc1Nc1nc(Nc2cc3c(cc2OC)CCN3C(=O)CN(C)C)nc2[nH]ccc12`, 0.132 µM (active); with `c1ccc2c(CCNc3ccc(Nc4ccncc4)cc3)c[nH]c2c1`, 18.7 µM (active). With `Cc1[nH]c2ccccc2c1CCNCc1ccc(C=CC(=O)NO)cc1`, the Potency was 0.059 µM (active).

On to `COc1cc2c(NC3CCN(C(C)C)CC3)nc(C3CCCCC3)nc2cc1OCCCN1CCCC1`, for which the Potency was 16.6 µM (active). The same measure, in the same setting: as for `O=C(Cc1ccc(-c2ccc(OCCN3CCOCC3)cc2)cn1)NCc1ccccc1`, the figure is 0.0469 µM (active). Same read-out and setting: with `Nc1ccn([C@@H]2O[C@H](CO)[C@H](O)C2(F)F)c(=O)n1` the figure was 0.469 µM (active).

As for `Cn1c(CNc2ccc(C(=N)N)cc2)nc2cc(C(=O)N(CCC(=O)O)c3ccccn3)ccc21`, the “viability, % of DMSO control” value is 121% [at 23.2 µM].

Consider `COc1cc(OC2CCN(C)CC2)ccc1Nc1ncc2c(n1)n(C1CCCC1)c(=O)n2C`, for which the Potency was 16.6 µM (active). For the compound `Cc1cn2c(-c3cn[nH]c3)cnc2c(Nc2ccc(C(=O)N3CCNCC3)cc2F)n1`, the Potency was 18.7 µM (active).

Consider `CC(C)(O)CCc1ccc(OCc2cc(-c3cccc(OC(F)F)c3)c3ncccc3c2)cc1`, for which the “viability, % of DMSO control” value is 119%. Turning to `CCc1c2c(nc3ccc(O)cc13)-c1cc3c(c(=O)n1C2)COC(=O)[C@]3(O)CC`, the Potency was 0.166 µM (active). `Cc1ccc(NC(=O)C2(c3ccc4c(c3)OC(F)(F)O4)CC2)nc1-c1cccc(C(=O)O)c1`: the Potency is 0.0418 µM (active). On the same count and under the same terms, as for `CNC(=O)CN1CCC(Oc2cc3c(Nc4cccc(Cl)c4F)ncnc3cc2OC)CC1`, the figure is 0.0833 µM (active).

For the compound `COc1ccc2c(OCc3nnc4ccc(-c5ccccc5)nn34)ccnc2c1`, the “viability, % of DMSO control” value was 156%. Take `NCC(=O)Nc1ccc(-n2nc(C(F)(F)F)cc2-c2ccc3c(ccc4ccccc43)c2)cc1`: the Potency was 29.6 µM (active).

As to `CN(C)CC=CC(=O)Nc1cc2c(Nc3ccc(F)c(Cl)c3)ncnc2cc1O[C@H]1CCOC1`, the Potency is 18.7 µM (active).

As to `CN1CCN(Cc2ccc(NC(=O)Nc3ccc(Oc4cc(NC(=O)C5CC5)ncn4)cc3)cc2C(F)(F)F)CC1`, the Potency was 0.372 µM (active). In the case of `O=C(O)[C@H](Cc1c[nH]c2ccccc12)N1C(=O)c2ccccc2C1=O`, the “viability, % of DMSO control” value was 148% [at 92.2 µM]. As to `Cn1cncc1[C@@](N)(c1ccc(Cl)cc1)c1ccc2c(c1)c(-c1cccc(Cl)c1)cc(=O)n2C`, the Potency is 8.33 µM (active). On to `Cc1ccc2nc(NC(=O)CSc3nc4c(c(=O)n3-c3ccccc3)SCC4)sc2c1`, for which the Potency was 23.5 µM (active).
